Measurements taken from PubChem BioAssay AID1241 (SRMLSC, 2008).
Out of some 1,200 compounds screened, about 840 (70%) were called active. The rule behind the calls is not given here. The set was probably picked from earlier hits. These entries were drawn from the full list. Measured potencies and affinities stand elsewhere.

Assay: compounds inducing NF-kB luciferase expression – cell-based, SH-SY5Y, dose response (AID 1241)
Conditions: SH-SY5Y NF-kB promoter luciferase reporter; series mostly up to 30 µM

Fold induction over control, inactive:
Cc1ccccc1-c1nnc(SCc2ccccc2F)o1
CCCn1c(/C=C/c2ccccc2)nc2ccccc21
CCCCCNc1nc(-c2ccccc2)cs1
COc1ccc(-c2csc(-c3ccc(C(=O)O)cc3)n2)cc1
CC1=C/C(=N\OS(=O)(=O)c2ccccc2)C(C(C)C)=CC1=O
CCOc1ccc2ccccc2c1CNCCN1CCOCC1
COc1ccccc1-c1noc(-c2ccccc2)n1
CC(=O)Nc1ccc(-c2cn3cc(C)ccc3n2)cc1
CCOc1ccc(/C=N/n2c(SC)nnc2-c2ccccc2)cc1OCC
CC(=O)Oc1ccc(/C=N/NC(=S)Nc2ccccc2)cc1
O=C(Cc1ccccc1F)Nc1ccc(SC(F)F)cc1
Cc1nc(NC(=O)c2cccs2)ccc1Br
O=C(NC(=S)Nc1cccc(-c2ccc(CO)o2)c1)c1cccs1
Cc1ccc(C(=O)Nc2ccc3nc(C)sc3c2)s1
COC(=O)c1ccc2nc(NC(=O)C(C)C)sc2c1
CC1Cc2ccccc2N1C(=O)/C=C/c1cccc(F)c1 (stereo not drawn)
CN(C)CCCN(C(=O)/C=C/c1cccs1)c1nc2c(F)cccc2s1
CN1C(=O)/C(=C/C=C2\SCCN2C)N(C)C1=S
O=C(/C=C/Sc1ccccc1)c1ccccc1
C=C(C(=O)c1ccccc1)C(C)C(=C)C(=O)c1ccccc1
O=C(/C(C=Nc1ccc(Br)cc1)=C(/O)c1ccco1)C(F)(F)F
O=C(N/N=C\c1ccc(Oc2ccccc2)cc1)c1csnn1
Cc1cccc(/C(N)=N/OC(=O)c2ccco2)c1
O=C1/C(=C/c2cccs2)CCC1C1CCCC1 (stereo not drawn)
O=C(c1ccccc1)c1nnc(-c2ccccc2F)o1
CC1=CC(c2ccccc2)=Nc2ccc(C)cc2N1
COc1ccc(C2=NN(C(C#N)c3ccc(OC)cc3)C(c3ccccc3)C2)cc1 (stereo not drawn)
CN1CCN(Cc2nc3ccccc3c(=O)n2Cc2nc(-c3ccc4ccccc4c3)cs2)CC1
CCOc1ccc(-c2nc3ccccc3c(=O)o2)cc1
CCSc1ncc(/C=N/Nc2ccc(Cl)cc2)n1C
CCOC(=O)c1[nH]c2c(c1C)C(=O)CC(c1ccco1)C2 (stereo not drawn)
O=C(O)CCCNC(=O)Nc1ccccc1
CCCC(O)(CCC)C(=O)NN(C(=O)CCl)c1ccccc1
CC(C)c1cc(C(=O)Nc2cc(Cl)ccc2O)no1
O=c1[nH][nH]cc1C=Nc1ccccc1O
O=c1oc2cc(Cl)ccc2n1CSc1nc2ccccc2s1
CN1CCN(Cc2cc(Cl)c3cccnc3c2OC(=O)c2cccs2)CC1
COC(=O)CSc1nc2ccc(C)cc2cc1C#N
CCOC(=O)CC(=O)CSc1nc2ccc(C)cc2cc1C#N
COCCNC(=O)c1cc(-c2cccs2)on1
O=c1[nH]c(=O)n([C@H]2C[C@H](O)[C@@H](CO)O2)cc1C(F)(F)F
COc1cc(C(Nc2ccccn2)c2ccc3ccc(C)nc3c2O)cc(OC)c1O (stereo not drawn)
Cc1c(NC(=O)CSc2cccc3cccnc23)c(=O)n(-c2ccccc2)n1C
CCOC(=O)C(C)On1c(-c2ccc(Cl)cc2)nc2ccc([N+](=O)[O-])cc21 (stereo not drawn)
Cc1ccc(COn2c(-c3ccc(Cl)cc3)nc3ccc([N+](=O)[O-])cc32)cc1
CCN1CCCc2cc(CN(CCN3CCOCC3)C(=S)Nc3cccc(Cl)c3)ccc21
CCc1nc(Sc2nnnn2-c2ccccc2)c2c3c(sc2n1)CCCC3
CCC/C=N/Nc1nc2ccccc2s1
COc1ccc(C(=O)c2oc3ccc(OC)cc3c2N)cc1
O=c1cc(-c2ccc3c(c2)OCCO3)oc2ccc(Cl)cc12 10.2 [at 3.75 µM]
CCCNC(=O)c1cc(-c2ccc(OC)cc2)on1
N/C(=N\OC(=O)COc1ccc(Cl)cc1Cl)c1ccncc1
COc1cccc(-c2nc3ccccc3s2)c1O
Brc1ccc(-c2nc3ccccc3s2)s1
Cc1ccc2[nH]c(-c3ccccc3)cc(=O)c2c1
Cc1ccc(-c2cc(=O)c3cc(C)ccc3[nH]2)cc1
Clc1ccc2nc3c4ccccc4cnn3c2c1
C/C(N)=C(/C#N)C(=O)CSc1nnc(-c2ccccc2Br)o1
CCOC(=O)/C(=C\c1ccc(OC(F)F)cc1)C1=Nn2c(nnc2-c2ccc(Cl)cc2)SC1
CC(OC(=O)CCc1nc2ccccc2c(=O)[nH]1)C(=O)c1ccc(C(C)(C)C)cc1 (stereo not drawn)
CCCOC(=O)c1ccc(NC(=O)CC(C)(C)C)cc1
COc1ccc(-c2cc(-c3ccccc3)c(C#N)c(S(C)(=O)=O)n2)cc1
CC1=CN2C(=N)/C(=C/c3ccco3)C(=O)N=C2S1
Cc1cc(NC2CCCCC2)n2c(n1)nc1ccccc12
Cc1cccc(-c2c(O)cc(=O)[nH]c2Cl)c1
CC(C)Oc1ccc2c(=O)c(-c3ccccc3)coc2c1
CCOc1cc(/C=C2/NC(=O)N(Cc3ccccc3F)C2=O)ccc1O
Cc1cc(C)nc(Sc2nc(C)nc3c2oc2ccccc23)n1
COC(=O)C1C(=O)/C(=C/N(C)C)C(=O)CC1(C)C (stereo not drawn)
Clc1ccc(-c2cc(CSc3ccccc3)on2)cc1
O=C(NCCN1CCOCC1)c1cc(-c2cccs2)on1
O=C1N/C(=C/c2ccc(N3CCOCC3)o2)C(=O)N1c1ccccc1
COc1ccc(/C=N/n2c(-c3cccs3)n[nH]c2=S)cc1
CCOc1ccc(C2=NNC(c3cccs3)=Nc3ccc(OC)cc32)cc1
COc1ccc(/C=N/Nc2ccc([N+](=O)[O-])cc2S(=O)(=O)N2CCN(C)CC2)cc1
COc1ccc(/C=N/NC(=O)COc2ccccc2-c2ccccc2)cc1
CNC(=S)N/N=C(\C)c1ccc(N2CCOCC2)cc1
COC(=O)N/N=C(/c1ccccc1)C1CCCCC1
O=c1c2c(nc3cc(-c4cccc(Cl)c4)[nH]n13)CCC2
O=C(Nc1ccc2ccccc2c1)c1cnccn1
c1ccc(Nc2nc3ccccc3o2)cc1
NC(N)=N/N=C/c1ccc(OCc2ccc(Cl)cc2)cc1
Cn1cccc1/C=C1\Cc2ccccc2C1=O
COc1ccc(C(=O)/C=C/c2cccs2)c(OC(=O)c2cccc([N+](=O)[O-])c2)c1
COc1ccc(/C=C\c2nc(=O)c3ccccc3o2)cc1
Cc1nc(SCc2ccc(Cl)cc2)ncc1C(=O)O
CC(C)CC(=O)Nc1ccc2c(c1)oc1ccccc12
CC(=O)Nc1cc2nn(-c3ccccc3)nc2cc1Cl
COc1ccc(-[n+]2c(C)cc(/C=C3\Sc4ccccc4N3C)cc2C)cc1
Cc1ccc(C2=NN3C(C2)c2ccccc2OC32C(=O)Nc3ccccc32)cc1 (stereo not drawn)
Cc1[nH]n(-c2ccccc2)c(=O)c1C=NC1CCCCC1
C=CCN=Cc1c(C)[nH]n(-c2ccccc2)c1=O
O=C(Nc1ccccc1O)c1ccc(Cl)cc1
CCOC(=O)c1noc(C)c1C(=O)Nc1nccs1
COc1cccc(NC(=S)N(CCN(C)C)Cc2cccs2)c1
O=C(c1ccco1)n1c(=S)nc2ccccn21
Cc1ccc(C(=O)CSc2nsc(C)c2C#N)cc1
Cc1cccc2nc(=S)n(C(=O)c3ccco3)n12
CCOC1CS(=O)(=O)CC1OCC (stereo not drawn)
O=C(c1ccccc1)c1ccccc1C(=O)N1CCCC1
Cc1cccc(/C(N)=N/OC(=O)c2cccs2)c1
COc1ccc(N=c2sc3ccccc3n2C)cc1
COc1ccc(N=C2C(=Nc3ccc(OC)cc3)N(c3ccccc3)C(=S)N2C(=O)c2ccc(Cl)cc2)cc1
COc1cc(C2C(S(=O)(=O)c3ccccc3)CON2C)ccc1OCc1ccc(F)cc1 (stereo not drawn)
O=C(Oc1ccccc1/C=C\C(=O)c1cc2ccccc2o1)c1ccccc1
Cn1c(SCc2ccc(C#N)cc2Cl)nc2ccccc21
c1ccc2nc3c(nc2c1)[nH]c1ccccc13
c1ccc(C2=Nc3ccccc3SC2c2nc3ccccc3[nH]2)cc1 (stereo not drawn)
COC(=O)c1ccc(COn2nnc3ccccc32)cc1
CCCOc1ccc2c3c(c(=O)oc2c1OCCC)CCC3
O=C(Oc1ccc(-c2ccccc2)cc1)N1CCCCC1
COc1ccccc1-c1cc(C(=O)N2CCCCC2)no1
O=C(NCCN1CCOCC1)c1cc(-c2ccccc2)on1
O=C(NCCCN1CCOCC1)c1cc(-c2ccccc2)on1
Cc1cccc(-c2cc3nc(C)cc(C)n3n2)c1
CNc1nc(-c2ccccn2)nnc1-c1ccccc1
CN1CCN(CC(=O)N2c3ccccc3C(C)(c3ccccc3)CC2(C)C)CC1 (stereo not drawn)
Cc1cccc(-c2noc(-c3ccc(F)cc3)n2)c1
O=C(Nc1ccc(N2CCCC2=O)cc1)c1cccc(F)c1
O=C(CSc1nc(Nc2ccccc2)nc(N2CCOCC2)n1)Nc1ccccc1Cl
Cc1ccc(-c2cnc3cc(C)nn3c2)cc1
CCCc1cc(C(=O)Nc2cc(Br)ccc2O)no1
N#Cc1ncc(-c2ccc3c(c2)OCCOCCOCCOCCOCCO3)nc1C#N
